Measurements: the OligoGym collection

Biological target: IBTK
Assay: pooled miR-30 sensor sort-seq; sequence = guide strand
Details: shRNA
Also: reference of the scale not given here.

Sequence | sensor-assay potency score (higher = more potent)
TAACACAGACTGTAGCTCCATC | -0.515
TAAGCCAATCTAACACTCCTTT | 0.0727
TAAACAGCTTCTCTAGTCCATA | -1.24
TAAACTGTAAACAAGACAGTTT | -0.0719
TTGCACTATACATTGCTGCAAA | -0.722
TAGCATAGCAGCATTCTTCAGG | -0.0417
TAATACAACAGTATGATCCTTA | 1.02
TTTGCTTTCTTGAACATAGTTT | -0.494
TTCTTGAACATAGTTTCCGAAT | -1.25
TTGAGCTTGATTACTTTTGTAA | 0.24
TCTTCTTGCACTGATAGTCTGC | -0.142
TTATCTTGAATATACAGACTAA | -0.465

Biological target: ICAM4
Assay: as above
Details: shRNA

Sequence | sensor-assay potency score (higher = more potent)
TTGAGCTGCACTGACTTCCCCG | 0.304
TGCACAGCCACGAACTCCGGGC | -1.29
TTTTTCTCGCTCAGCCGGCATA | -1.31
TATTCCTCTTTTTCTCGCTCAG | -0.694
TAGGCGGTGATCCTGGAGGTGG | -1.35
TCGTAGGTCAAGGTCACGTTGG | -0.884
TTTTCCTGCGCAGGTCACGAGG | -1.77
